PubChem BioAssay AID1628 (Sanford-Burnham Center for Chemical Genomics, 2009)
Among all 190,000 compounds or so, about 930 (0.49%) were called active.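 Rule for the calls: active = z-score of insulin promoter reporter brightness in nuclei below -3 at 5 µM, with at least 500 cells counted; inconclusive = wells with under 500 cells, flagged as toxic or sparse; inactive = the rest.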 The list shows a part of the results. Measured potencies and affinities stand elsewhere.

Experiment: insulin promoter down-regulators in MIN6 cells, imaging, high-content screening, mouse beta cells (AID 1628)
Details: MIN6 insulin promoter GFP reporter, at 5 µM, hits give low values

| Structure (SMILES) | z-score |
| --- | --- |
| COc1cc([C@@H]2[C@H]3CN(C)CC=C3C(C#N)=C(N)C2(C#N)C#N)cc2c1OCO2 | 5.23 (inactive) |
| COC1=CCC2([N+](=O)[O-])CN(CCO)CC1([N+](=O)[O-])C2 (centres undefined) | 3.03 (inactive) |
| O=C1C2C3C=CC(C3)C2C(=O)N1CCc1ccccc1 (centres undefined) | 3.33 (inactive) |
| O=C(O)c1ccc(N2C(=O)Nc3ccccc3N2O)cc1 | 2.34 (inactive) |
| CN(C)c1nc(N)nc(/C(C#N)=C/C2CC3C=CC2C3)n1 (centres undefined) | 3.05 (inactive) |
| O=C(COC(=O)c1cccs1)NC1CCCCC1 | -5.3 (active) |
| COc1cc(/C=N/NC(=S)Nc2cccc(Cl)c2C)ccc1OCC(=O)N1CC(C)OC(C)C1 (centres undefined) | -3.25 (active) |
| Cc1cc(C)c(C(=O)O)c(CC(C)(C)C(=O)O)c1 | 3.14 (inactive) |
| CCOc1ccc(CN(Cc2ccco2)C(c2cccs2)c2nnnn2C(C)(C)C)cc1 (centres undefined) | -3.47 (active) |
| Cc1[nH]n(-c2ccc([N+](=O)[O-])cc2)c(=O)c1C=NCCN1CCN(C(=O)c2ccccc2F)CC1 | 4.48 (inactive) |
| CCCNc1nc2c(c(=O)n(C)c(=O)n2C)n1CCc1ccccc1 | -5.56 (active) |
| O=C(CCn1c(=O)sc2ccccc21)Nc1cccnc1 | 0.79 (inactive) |
| c1ccc2c3c([nH]c2c1)C1(CCCCC1)NCC3 | -0.6 (inactive) |
| C/C(CC(=O)NCc1ccc(Cl)cc1)=N\NC(=O)Cc1ccccc1 | -4.08 (active) |
| O=C(Nc1nc2ccccc2n1CCN1CCOCC1)c1ccc(COc2ccccc2Br)o1 | -3.48 (active) |
| CCOc1ccc(N2C(N)=NC(N)=NC2(C)C)cc1 | -4.31 (active) |
| COC(=O)c1ccccc1NC(=S)N1CCC(N2CCCCC2)CC1 | 1.65 (inactive) |
| CCOC(=O)/C(C#N)=C/C=C1\C=Cc2ccccc2N1CC | 4.84 (inactive) |
| COc1cc([N+](=O)[O-])ccc1-c1ccc(/C=N/NC(N)=O)o1 | 3.33 (inactive) |
| CC(C)(CO)C(O)C(=O)NCCC#N (centres undefined) | -1.31 (inactive) |
| NS(=O)(=O)c1ccc(NC(=S)NCc2ccccc2)cc1 | -4.47 (active) |
| CCCCNC(=O)/C(C#N)=c1\s/c(=C\c2ccccc2OC(F)F)c(=O)n1CCCOC | 4.53 (inactive) |
| COc1ccc(OC)c(C2=NOC(C(=O)NCC3CCCO3)C2)c1 (centres undefined) | 3.67 (inactive) |
| CCCNC(=O)N1CCC(C(=O)c2ccc(Cl)cc2)CC1 | 3.79 (inactive) |

| Structure (SMILES) | z-score |
| --- | --- |
| COc1cc(-c2cc(=O)c3ccccc3o2)ccc1O | -1.08 (inactive) |
| Cc1nc([N+](=O)[O-])c(N2CCN(Cc3ccccc3)CC2)n1Cc1ccccc1 | -3.12 (active) |
| Cc1ccc(Nc2nc(N3CCOCC3)c3ccccc3n2)cc1 | -3.61 (active) |
| COCCNC(=O)c1ccc2ccccc2n1 | 1.76 (inactive) |
| Cc1ccc(/C=N/NC(=O)NC2CCCCC2)o1 | -4.13 (active) |
| CCCOc1ccc(-c2nn(-c3ccccc3)cc2/C=C2\SC(=S)N(C3CCS(=O)(=O)C3)C2=O)cc1 (centres undefined) | 4.83 (inactive) |
| O=c1ccnc(Nc2ccc3c(c2)OCCO3)[nH]1 | 3.66 (inactive) |
| CCOC(=O)N1CCC(N2CCN(S(=O)(=O)c3ccc4ccccc4c3)CC2)CC1 | -4.2 (active) |
| O=C(NN=C1CCN(Cc2ccccc2)CC1)c1cccc(S(=O)(=O)Nc2ccccc2Cl)c1 | 3.03 (inactive) |
| Cc1cc(=O)oc2cc(OC(=O)c3ccccc3)ccc12 | -0.09 (inactive) |
| COc1ccc(OC)c(C(c2nnnn2C2CCCC2)N2CCN(c3ccccc3F)CC2)c1 (centres undefined) | -4.67 (active) |
| CN1/C(=C\C(=O)C[n+]2ccc3ccccc3c2)C(C)(C)c2ccccc21 | -4.73 (active) |
| CCCN1CCc2c(sc(NC(=S)NC(=O)c3ccccc3)c2C#N)C1 | 5.2 (inactive) |
| CCOC(=O)Cn1c(=O)c(-c2cc(Br)ccc2N)nc2ccccc21 | 6.82 (inactive) |
| Cc1cc(SCC(=O)N2CCCC2)nc2ccccc12 | -0.89 (inactive) |
| CN1CC=C2C(C#N)=C(N)C(C#N)(C#N)C(Cc3ccccc3)C2C1 (centres undefined) | 3.5 (inactive) |
| N#CC1=C(N)C(C#N)(C#N)[C@H](c2ccoc2)[C@H]2CN(Cc3ccccc3)CC=C12 | 5.86 (inactive) |
| CC[n+]1c(/C=C/C=C/N(C(C)=O)c2ccccc2)sc2cc(OC)ccc21 | 17.2 (inactive) |
| N#C/C(=C/c1ccc(N2CCCCC2)o1)C(=O)Nc1ccc2ccccc2c1 | 12.9 (inactive) |
| COc1ccc(-c2ccc3c(N)c(C(=O)c4cccc(OC)c4)sc3n2)cc1 | 4.07 (inactive) |
| CCCS(=O)(=O)N1CCC(C(=O)NCCC(C)C)CC1 | 3.11 (inactive) |
| CCN(CC)C(=O)C1CCN(Cc2cccc(OCc3ccccc3)c2)CC1 | -4.22 (active) |
| COc1ccc(/C=C2/SC(=O)N(CCNC(=O)C3CCCN3C(=O)c3cccs3)C2=O)cc1 (centres undefined) | -4.56 (active) |
| COc1cc(/C=C(\C#N)c2nc3ccccc3o2)ccc1O | 4.56 (inactive) |

| Structure (SMILES) | z-score |
| --- | --- |
| COc1cc(NC(=O)c2ccccc2)c(OC)cc1NC(=O)CN1CCOCC1 | -3.01 (active) |
| CCOC(=O)C1=C(C)OC(N)=C(C#N)C1c1cc(SCC)oc1C (centres undefined) | 0.96 (inactive) |
| CN1/C(=C\C=C2/SC(=S)NC2=O)C(C)(C)c2ccccc21 | 13.4 (inactive) |
| COc1ccc(-c2nnc(SCC3CCCO3)n2C)cc1 (centres undefined) | 2.62 (inactive) |
| O=C(CSc1ncccn1)NC(=O)c1ccccc1 | 0.73 (inactive) |
| COc1ccc2cc3cc(C(=O)NCc4ccccn4)oc3nc2c1 | 3.32 (inactive) |
| Clc1ccc2oc(-c3ccccn3)nc2c1 | 3 (inactive) |
| Cc1nc2ccccc2n1CC(=O)NCc1ccccc1 | -3.91 (active) |
| O=C(CSc1ccc2nnc(CCNC(=O)c3ccccc3)n2n1)Nc1ccccc1 | 2.32 (inactive) |
| COc1ccccc1NC(=O)c1ccc(-c2ccccc2[N+](=O)[O-])o1 | 1.05 (inactive) |
| C=CCNC(=O)C1CC2Cn3c(nc4cc5ccccc5cc43)C2N1C (centres undefined) | 4.44 (inactive) |
| O=C(N/N=C\c1cn(-c2ccccc2)nc1-c1ccccc1)c1ccc(Br)o1 | 3.24 (inactive) |
| COC(=O)C1=C(N)n2c(s/c(=C\c3cccnc3)c2=O)=C(C(=O)OC)C1c1cccnc1 (centres undefined) | 3.21 (inactive) |
| Cc1[nH]ccc(=O)c1OCc1c(Cl)cccc1Cl | -6.12 (active) |
| O=C(NCCc1csc(-c2ccccc2)n1)c1ccccc1F | 4.15 (inactive) |
| COCCSc1nnc(NC(=O)c2ccc([N+](=O)[O-])cc2)s1 | 0.48 (inactive) |
| Cc1cc(C)c2[nH]c(=O)c(CN(Cc3ccc4c(c3)OCO4)Cc3nnnn3C3CCCC3)cc2c1 | -3.04 (active) |
| CCN(CC)c1ccc(/C=C/c2cc(-c3ccccc3)c3ccccc3n2)cc1 | 15.3 (inactive) |
| CC(=O)Oc1ccc(OC(C)=O)c(SCCCCCCl)c1 | -3.45 (active) |
| Cc1cc(OCC(=O)NCc2cccnc2)ccc1[N+](=O)[O-] | -4.17 (active) |
| CCOc1cc(NC(=O)c2ccco2)c(OCC)cc1NC(=O)c1cc(OC)c(OC)c(OC)c1 | -3.03 (active) |
| Nc1c(C(=O)c2ccccc2)sc2nsc(SCCN3CCCC3)c12 | 6.03 (inactive) |
| Cc1ccc(CN2CCN(/N=C/C=C/c3ccccc3[N+](=O)[O-])CC2)cc1 | -4.13 (active) |
| CC(=O)Nc1ccc2nc(NC(=O)COc3ccccc3C)sc2c1 | 2.47 (inactive) |

| Structure (SMILES) | z-score |
| --- | --- |
| CCOC(=O)c1c(-c2ccc(C)cc2)csc1NC(=O)/C(C#N)=C/c1ccc(O)c(OC)c1 | 8.18 (inactive) |
| O=c1c2ccccc2nc(-c2ccco2)n1/N=C/c1ccco1 | 2.3 (inactive) |
| CCCN1CC=C2C(C#N)=C(N)C(C#N)(C#N)C(c3cc(OC)ccc3OC)C2C1 (centres undefined) | 15.3 (inactive) |
| CC(=O)Oc1ccc2c(=O)c(-c3ccccc3)c(C)oc2c1 | -0.21 (inactive) |
| CCN(CC)S(=O)(=O)c1ccc2[nH]cc(C(=O)NCCC3=CCCCC3)c(=O)c2c1 | -6.41 (active) |
| CC(C)(C)c1cc(CCC(=O)NNC(=S)NC(=O)c2ccccc2)cc(C(C)(C)C)c1O | -4.33 (active) |
| CC(C)Cn1cnc2c1c(=O)n(C)c(=O)n2C | -0.43 (inactive) |
| CCN(CC)c1ccc(/C=C2\SC(=O)N(C(C)C)C2=O)o1 | 17.4 (inactive) |
| Cc1cc(SCCOc2ccccc2)nc(N)n1 | 3.13 (inactive) |
| c1ccc(Cn2nnnc2C(c2ccccc2)N2CCN(c3nc4ccccc4s3)CC2)cc1 (centres undefined) | -3.45 (active) |
| O=C1C=C(Nc2ccc(O)cc2)CC(c2ccco2)C1 (centres undefined) | 6.78 (inactive) |
| NC(=O)c1sc2nccc(Nc3ccccc3)c2c1N | -3.42 (active) |
| CCN(CC)c1ccc2cc(-c3nnc(-c4ccccc4)o3)c(=O)oc2c1 | 15.1 (inactive) |
| CN1CCN(Cc2nc(N)nc(Nc3ccc4c(c3)OCCO4)n2)CC1 | 4.73 (inactive) |
| Cc1ccn2cc(-c3ccc(S(=O)(=O)N4CCOCC4)cc3)nc2c1 | -0.88 (inactive) |
| O=c1c([N+](=O)[O-])cccn1Cc1ccc(F)cc1Cl | 3.36 (inactive) |
| CC(C)CC(=O)c1c[nH]c(C(=O)NCCc2ccccn2)c1 | -3.63 (active) |
| COc1cc(C)c(Cl)cc1S(=O)(=O)NCc1ccncc1 | -4.94 (active) |
| CCCN(CCC)S(=O)(=O)c1ccc(C(=O)Nc2nnc(-c3cc(OC)cc(OC)c3)o2)cc1 | -4.56 (active) |
| CCOC(=O)CC1C(=O)NCCN1c1nc2ccc(C)cn2c(=O)c1/C=C1\SC(=S)N(C(C)CC)C1=O (centres undefined) | 15.3 (inactive) |
| COc1ccc(-c2csc(N(CCCN3CCOCC3)C(=O)c3ccco3)n2)cc1 | -4.01 (active) |
| COc1ccc(NC(=S)N(CCCN2CCC(C)CC2)Cc2cccs2)cc1 | 1.67 (inactive) |
